Measurements from PubChem BioAssay.
For some of these results: Entries with a potency or affinity are not part of this list. Activity calls are given as the source filed them.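 How the source made its calls, unless noted: active means hit in primary screen, with calcium signal over 5 SD above buffer well mean in both duplicates; inactive means the rest.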

Legend:
[1] = system: TRPC4 beta (transient receptor potential cation channel C4), mouse; experiment: TRPC4 cation channel opening, retest – cell-based, Fluo4 calcium, HEK293 TRPC4beta/mu-opioid, duplicates, 10 µM, confirmation (AID 2426;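 active means fluorescence ratio normalized to control raised more than 50% in primary screen plus both repeat runs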;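 on activation: percent rise of integrated ratio over buffer wells lacking compound which define 0%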); details: Fluo4 calcium fluorescence, at 10 µM; active compounds read high
[2] = system: transient receptor potential cation channel C4 beta (TRPC4), mouse; experiment: TRPC4 cation channel opening, second retest – cell-based, second round, Fluo4, HEK293 TRPC4beta/mu-opioid, 1 µM, confirmation (AID 2461;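 active means primary screen active and over 50% activation in each of two duplicate runs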;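 on activation: 0% = wells without test compound as baseline of integrated fluorescence ratio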); details: Fluo4 calcium fluorescence, at 1 µM; active compounds read high
[3] = system: TRPC4 (transient receptor potential cation channel C4 beta), mouse; experiment: potentiation of DAMGO EC20 TRPC4 response – cell-based, second round, Fluo-4, HEK293 TRPC4beta/mu-opioid, 1 µM, confirmation (AID 2554;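 active means primary screen hit whose fluorescence ratio, in both repeats, exceeds the weak agonist control mean by 3 SD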); details: DAMGO EC20, Fluo-4 calcium flux, at 1 µM; active compounds read high
[4] = system: TRPC4 beta (transient receptor potential cation channel C4), mouse; experiment: potentiation of DAMGO EC20 TRPC4 response – cell-based, Fluo-4, HEK293 TRPC4beta/mu-opioid, confirmation (AID 2555;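 active means primary screen hit whose calcium fluorescence ratio, in both repeats, exceeds the weak agonist control mean by 3 SD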); details: DAMGO EC20, Fluo-4 calcium flux, at 10 µM; active compounds read high
[5] = molecular target: Short transient receptor potential channel 4 (Mus musculus) (UniProt Q9QUQ5); experiment: blockers of DAMGO-evoked TRPC4 calcium flux – cell-based, Fluo4, HEK293 TRPC4beta/mu-opioid, confirmation (AID 2636;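 active means calcium signal cut by more than 3 SD below the full-agonist control yet still positive, in both repeats and the earlier primary screen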); details: at 10 µM; active compounds read high
Sequence of Short transient receptor potential channel 4 (Mus musculus) (Q9QUQ5 whole entry, looked up): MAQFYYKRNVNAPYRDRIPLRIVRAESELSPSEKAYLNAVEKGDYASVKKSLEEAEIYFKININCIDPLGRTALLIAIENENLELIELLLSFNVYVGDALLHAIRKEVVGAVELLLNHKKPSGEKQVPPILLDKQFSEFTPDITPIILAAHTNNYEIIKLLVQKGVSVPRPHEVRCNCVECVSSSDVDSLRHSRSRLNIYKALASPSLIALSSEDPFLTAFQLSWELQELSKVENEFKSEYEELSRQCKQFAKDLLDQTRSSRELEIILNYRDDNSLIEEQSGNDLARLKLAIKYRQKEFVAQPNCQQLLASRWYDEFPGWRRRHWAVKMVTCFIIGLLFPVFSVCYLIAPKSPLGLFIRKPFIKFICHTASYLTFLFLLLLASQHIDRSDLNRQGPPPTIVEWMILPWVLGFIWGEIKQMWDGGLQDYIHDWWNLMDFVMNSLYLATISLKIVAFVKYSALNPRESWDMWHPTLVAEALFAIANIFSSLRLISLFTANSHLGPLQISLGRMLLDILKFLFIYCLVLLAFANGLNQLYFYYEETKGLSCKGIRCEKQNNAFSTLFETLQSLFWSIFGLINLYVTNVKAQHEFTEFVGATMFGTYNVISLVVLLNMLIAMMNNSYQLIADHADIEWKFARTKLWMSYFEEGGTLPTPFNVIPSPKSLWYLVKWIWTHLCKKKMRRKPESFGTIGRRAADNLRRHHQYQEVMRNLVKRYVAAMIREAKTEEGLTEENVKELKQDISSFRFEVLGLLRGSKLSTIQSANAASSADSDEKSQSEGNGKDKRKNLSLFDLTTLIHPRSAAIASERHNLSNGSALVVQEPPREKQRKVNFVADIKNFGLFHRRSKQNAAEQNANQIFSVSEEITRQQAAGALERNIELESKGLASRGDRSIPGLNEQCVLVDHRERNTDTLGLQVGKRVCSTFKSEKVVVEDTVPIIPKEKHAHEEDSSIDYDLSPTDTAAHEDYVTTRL

[6] = molecular target: Short transient receptor potential channel 4 (Mus musculus) (UniProt Q9QUQ5); experiment: blockers of DAMGO-evoked TRPC4 calcium flux – cell-based, second round, Fluo4, HEK293 TRPC4beta/mu-opioid, 1 µM, confirmation (AID 2637;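 active means calcium signal ratio cut to more than 3 SD under the fully stimulated control mean yet still positive, in both repeats and the primary screen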;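 on inhibition: percent of integrated ratio relative to wells lacking test compound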); details: at 1 µM; active compounds read high
[7] = molecular target: Short transient receptor potential channel 4 (Mus musculus) (UniProt Q9QUQ5); experiment: potentiation of DAMGO-evoked TRPC4 calcium signal – cell-based, HEK293 TRPC4/mu-opioid, Fluo-4 calcium, EC20 DAMGO, dose response (AID 434941;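 active means earlier screen potentiator hit that boosts the TRPC4 ion channel at some dose, with a dose response; inactive means no potentiation, no dose response, or not a prior hit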;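 further: calcium entry triggered by an EC20 dose of DAMGO at the co-expressed mu-opioid receptor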)
[8] = molecular target: Short transient receptor potential channel 6 (Mus musculus) (UniProt Q61143); experiment: TRPC6 blockade by TRPC4 inhibitor hits – cell-based, HEK293, membrane potential dye, duplicate, selectivity assay for TRPC4 inhibitor project, confirmation (AID 434948;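 active means active in primary screen and both duplicates, each dropping signal beyond three positive-control SD with fluorescence still positive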); details: HEK293 TRPC6, membrane potential dye fluorescence, at 10 µM, stimulated with maximal-effect acetylcholine; active compounds read high
Sequence of Short transient receptor potential channel 6 (Mus musculus) (Q61143 whole entry, looked up): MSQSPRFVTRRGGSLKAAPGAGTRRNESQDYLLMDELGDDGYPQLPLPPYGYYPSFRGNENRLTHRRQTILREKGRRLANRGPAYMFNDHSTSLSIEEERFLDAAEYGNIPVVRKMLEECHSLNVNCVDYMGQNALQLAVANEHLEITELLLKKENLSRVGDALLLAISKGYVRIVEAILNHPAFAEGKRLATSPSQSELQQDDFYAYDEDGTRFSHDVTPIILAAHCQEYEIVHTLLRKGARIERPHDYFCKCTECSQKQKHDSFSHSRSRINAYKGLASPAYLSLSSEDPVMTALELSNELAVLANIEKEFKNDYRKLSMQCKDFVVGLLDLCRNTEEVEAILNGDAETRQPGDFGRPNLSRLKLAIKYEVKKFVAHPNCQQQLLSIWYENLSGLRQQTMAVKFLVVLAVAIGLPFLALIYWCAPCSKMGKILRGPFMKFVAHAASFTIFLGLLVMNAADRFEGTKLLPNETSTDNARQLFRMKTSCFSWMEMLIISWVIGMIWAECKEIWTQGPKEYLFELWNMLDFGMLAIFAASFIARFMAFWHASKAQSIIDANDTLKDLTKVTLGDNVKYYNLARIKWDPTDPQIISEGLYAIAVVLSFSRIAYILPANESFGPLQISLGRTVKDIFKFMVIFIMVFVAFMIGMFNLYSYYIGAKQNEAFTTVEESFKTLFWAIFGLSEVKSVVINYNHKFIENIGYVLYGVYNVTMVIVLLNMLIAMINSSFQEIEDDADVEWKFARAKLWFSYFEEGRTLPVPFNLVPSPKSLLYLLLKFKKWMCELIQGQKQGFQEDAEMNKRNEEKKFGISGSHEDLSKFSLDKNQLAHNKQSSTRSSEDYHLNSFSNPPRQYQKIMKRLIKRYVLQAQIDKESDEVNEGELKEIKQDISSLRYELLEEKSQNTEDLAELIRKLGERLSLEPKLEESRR

[9] = molecular target: Short transient receptor potential channel 6 (Mus musculus) (UniProt Q61143); experiment: TRPC6 opening by TRPC4 activator hits – cell-based, HEK293, membrane potential dye, duplicate, selectivity assay for TRPC4 activator project, confirmation (AID 434950;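 active means membrane potential signal rise above negative control mean plus 3 SD in both duplicates, also active in the earlier TRPC4 screen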;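 on activation: 0% = buffer only wells and 100% = acetylcholine maximal-effect wells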); details: HEK293 TRPC6, membrane potential fluorescence, at 10 µM; activation: active compounds read high; outcome: activation
[10] = molecular target: Short transient receptor potential channel 6 (Mus musculus) (UniProt Q61143); experiment: positive modulators of mouse TRPC6 channel – HEK293 cells, membrane potential dye, duplicate, selectivity assay for TRPC4 potentiator project, confirmation (AID 434952;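 active means compound raising the membrane signal above positive-control mean plus 3 SD in both repeats, and a primary screen hit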); details: HEK293 TRPC6, membrane potential dye fluorescence, at 10 µM, maximal acetylcholine added after compound; active compounds read high
[11] = molecular target: Short transient receptor potential channel 4 (Mus musculus) (UniProt Q9QUQ5); experiment: calcium flux activators in TRPC4/5HT1a cells, counter-screen for TRPC4 activator project, cell-based, second counter screen, HEK293 TRPC4/5HT1a, Fluo-4 (AID 434977;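 active means calcium signal rise above buffer-control mean plus 5 SD in both duplicates, and also a hit in the primary screen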;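 on activation: plate controls were assay buffer for no effect and maximal serotonin response for full effect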); details: Fluo-4 calcium flux, at 10 µM; active compounds read high
[12] = serotonin-gated TRPC4 signal block – cell-based, second counter screen, HEK293 TRPC4/5HT1a, Fluo-4, counter-screen for TRPC4 inhibitor project, confirmation (AID 434978;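 active means primary screen active whose calcium signal fell more than 3 SD beyond the full-serotonin control mean in both duplicate plates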;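 on outcome: serotonin given first at submaximal then at maximal dose after compound preincubation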); details: Fluo-4 calcium flux, at 10 µM, serotonin added to trigger calcium flux; active compounds read high
[13] = system: TRPC4 (mouse), co-expressed with 5HT1a in HEK293; experiment: enhancement of serotonin-evoked TRPC4 response – cell-based, second counter screen, HEK293 TRPC4/5HT1a, Fluo-4, counter-screen for TRPC4 potentiator project, confirmation (AID 434979;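 active means signal rise over 3 SD above mean of control wells given weak agonist, in both repeats and first screen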); details: Fluo-4 calcium flux, at 10 µM, serotonin added at its EC20 dose; active compounds read high
[14] = nonspecific calcium rise without TRPC4 – cell-based, HEK293 mu-opioid receptor line, counter-screen for TRPC4 activator project, confirmation (AID 449723); details: HEK293 mu-opioid cells, Fluo-4 calcium fluorescence, at 10 µM; active compounds read high;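 further: counter screen cells carry the mu-opioid receptor alone and lack TRPC4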
[15] = nonspecific potentiation of DAMGO calcium response – cell-based, HEK293 mu-opioid receptor line, counter-screen for TRPC4 allosteric potentiator project, confirmation (AID 449724;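 active means calcium signal rise more than 3 SD above the low-dose agonist control mean, in both duplicate plates and the primary screen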); details: HEK293 mu-opioid receptor cells, Fluo-4 calcium flux, at 10 µM, compound added before EC20 DAMGO stimulus; active compounds read high
[16] = molecular target: Short transient receptor potential channel 4 (Mus musculus) (UniProt Q9QUQ5); experiment: block of DAMGO-driven TRPC4 calcium entry – cell-based, HEK293 TRPC4/mu-opioid, Fluo-4 calcium, dose response (AID 434942;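 active means primary screen inhibitor hit that blocks the TRPC4 channel at some tested dose, yielding a dose curve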)
[17] = nonspecific flux increase, KCNQ1-free cells – parental CHO cells, counter-screen for KCNQ1 potentiator project (AID 493006;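 active means duplicate-averaged activation above buffer control mean plus 5 SD of those controls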;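 on activation: fluorescence ratio of max minus min over baseline after K+ and Tl+ depolarization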); details: parental CHO-K1 cells, FluxOR thallium flux, at 10 µM; active compounds read high
[18] = molecular target: Potassium voltage-gated channel subfamily KQT member 1 (Homo sapiens) (UniProt P51787); experiment: enhancement of KCNQ1 channel thallium flux – FluxOR thallium flux, CHO cells, duplicates, confirmation (AID 493007;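 active means potentiation averaged over duplicate wells exceeding buffer-only control mean by more than 3 SD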;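 further: 0% = buffer-only wells and 100% = R-L3 activator control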); details: KCNQ1 cell line, FluxOR thallium flux fluorescence, at 10 µM; active compounds read high, % of reference activator effect, buffer zero
Sequence of Potassium voltage-gated channel subfamily KQT member 1 (Homo sapiens) (P51787 whole entry, looked up): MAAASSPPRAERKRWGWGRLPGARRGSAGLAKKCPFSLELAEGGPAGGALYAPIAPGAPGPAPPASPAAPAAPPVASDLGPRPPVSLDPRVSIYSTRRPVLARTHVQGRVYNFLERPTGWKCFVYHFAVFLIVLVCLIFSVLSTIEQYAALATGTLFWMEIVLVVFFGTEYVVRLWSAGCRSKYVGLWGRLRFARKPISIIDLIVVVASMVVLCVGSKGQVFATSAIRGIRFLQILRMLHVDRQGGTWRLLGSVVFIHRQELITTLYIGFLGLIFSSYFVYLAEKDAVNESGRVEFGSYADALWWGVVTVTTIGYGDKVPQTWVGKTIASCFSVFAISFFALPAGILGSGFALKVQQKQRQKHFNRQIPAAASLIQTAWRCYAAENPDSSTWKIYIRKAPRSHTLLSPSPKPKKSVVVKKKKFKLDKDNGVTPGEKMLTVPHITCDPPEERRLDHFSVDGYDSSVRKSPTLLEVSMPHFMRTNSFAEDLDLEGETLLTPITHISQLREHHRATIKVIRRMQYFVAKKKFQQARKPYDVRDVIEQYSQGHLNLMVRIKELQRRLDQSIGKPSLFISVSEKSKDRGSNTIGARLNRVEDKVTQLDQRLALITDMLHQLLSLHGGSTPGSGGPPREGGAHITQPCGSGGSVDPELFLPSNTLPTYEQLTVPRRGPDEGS

[19] = molecular target: Potassium voltage-gated channel subfamily KQT member 2 (Rattus norvegicus) (UniProt O88943); experiment: KCNQ2 thallium flux enhancement – KCNQ2-CHO-K1 cells, selectivity assay for KCNQ1 potentiator project (AID 493009;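 active means mean duplicate potentiation above the buffer control mean plus 5 SD of buffer wells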;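 further: assay conditions were tuned for KCNQ1 rather than KCNQ2 modulators; signal is max minus min fluorescence divided by baseline after thallium stimulus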); details: FluxOR thallium flux fluorescence, at 10 µM; active compounds read high, scaled: buffer 0, activator control 100
Sequence of Potassium voltage-gated channel subfamily KQT member 2 (Rattus norvegicus) (O88943 whole entry, looked up): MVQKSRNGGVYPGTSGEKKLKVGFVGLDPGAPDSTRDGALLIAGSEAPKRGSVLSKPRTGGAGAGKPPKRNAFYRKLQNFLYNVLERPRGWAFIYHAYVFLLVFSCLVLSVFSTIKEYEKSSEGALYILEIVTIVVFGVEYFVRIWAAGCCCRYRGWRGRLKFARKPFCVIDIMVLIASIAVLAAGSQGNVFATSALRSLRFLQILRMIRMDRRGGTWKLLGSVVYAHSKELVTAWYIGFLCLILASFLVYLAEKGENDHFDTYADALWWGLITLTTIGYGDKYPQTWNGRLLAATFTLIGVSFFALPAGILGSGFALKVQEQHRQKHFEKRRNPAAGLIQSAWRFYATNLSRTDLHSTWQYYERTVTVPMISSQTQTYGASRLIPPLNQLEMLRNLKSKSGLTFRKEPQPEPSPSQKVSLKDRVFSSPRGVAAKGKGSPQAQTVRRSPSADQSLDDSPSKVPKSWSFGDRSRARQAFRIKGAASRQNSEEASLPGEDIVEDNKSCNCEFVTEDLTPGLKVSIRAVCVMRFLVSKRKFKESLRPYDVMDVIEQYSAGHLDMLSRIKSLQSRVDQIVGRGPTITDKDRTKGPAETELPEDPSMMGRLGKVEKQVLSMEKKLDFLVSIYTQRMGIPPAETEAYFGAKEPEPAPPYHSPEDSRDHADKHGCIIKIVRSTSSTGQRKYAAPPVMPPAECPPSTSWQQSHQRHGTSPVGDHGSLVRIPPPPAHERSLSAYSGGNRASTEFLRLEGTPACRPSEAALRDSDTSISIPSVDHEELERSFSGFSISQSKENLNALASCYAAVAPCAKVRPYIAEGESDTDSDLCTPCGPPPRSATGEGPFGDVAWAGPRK

[20] = molecular target: Potassium voltage-gated channel subfamily KQT member 1 (Homo sapiens) (UniProt P51787); experiment: KCNQ1 activators by electrophysiology – IonWorks patch clamp, KCNQ1-CHO cells, orthogonal assay for KCNQ1 potentiator project, confirmation (AID 493184;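 active means current rise at least 3 SD above the untreated control mean in each of two repeat wells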); details: automated patch clamp current, at 10 µM; active compounds read high

Cc1onc(-c2ccccc2)c1C(=O)NNC(=S)NC(=O)/C=C/c1ccccc1
inactive: outcome [1] | outcome [2] | outcome [3] | outcome [4] | outcome [6] | outcome [7] | outcome [8] | outcome [10] | outcome [13] | outcome [15]
active: inhibition [5] 77% | activation [9] 32.5% | activation [11] 39.7% | inhibition [12] 19.2% | activation [14] 14.8%

COc1ccc(CCN(C)CCN2C(=O)c3ccccc3C2=O)cc1OC
active: activation [1] 252% | activation [2] 103% | inhibition [6] 43% | activation [11] 96.5% | inhibition [12] 1.2%
inactive: outcome [3] | outcome [4] | outcome [5] | outcome [7] | outcome [8] | outcome [9] | outcome [10] | outcome [13] | outcome [14] | outcome [15]

CN(C)C(CNC(=O)C1CCN(S(=O)(=O)c2cccc(C(F)(F)F)c2)CC1)c1ccccc1 (stereo not given)
inactive: outcome [1] | outcome [2] | outcome [3] | outcome [4] | outcome [5] | outcome [7] | outcome [8] | outcome [9] | outcome [10] | outcome [11] | outcome [12] | outcome [13] | outcome [14] | outcome [15]
active: inhibition [6] 85%

CCCOc1ccc(C(=O)NNC(=S)NC(=O)c2ccccc2)cc1
inactive: outcome [2] | outcome [3] | outcome [4] | outcome [5] | outcome [6] | outcome [7] | outcome [16] | outcome [8] | outcome [9] | outcome [10] | outcome [12] | outcome [13] | outcome [15] | outcome [20]
active: activation [1] 152% | activation [11] 122% | activation [14] 39.5% | activation [17] 180% | potentiation [18] 168% | potentiation [19] 318%

CN(C)/C=C1\C(=O)N(c2ccc([N+](=O)[O-])cc2)N=C1c1ccccc1
inactive: outcome [2] | outcome [3] | outcome [4] | outcome [6] | outcome [7] | outcome [8] | outcome [9] | outcome [10] | outcome [13] | outcome [14] | outcome [15]
active: activation [1] 76% | inhibition [5] 85% | activation [11] 68.6% | inhibition [12] -1.74%

CCOc1ccccc1N(CC(=O)N1CCOCC1)S(=O)(=O)c1ccccc1
active: activation [1] 155% | activation [9] 56.5% | activation [11] 94% | inhibition [12] 16% | activation [14] 74.4%
inactive: outcome [2] | outcome [3] | outcome [4] | outcome [5] | outcome [6] | outcome [7] | outcome [8] | outcome [10] | outcome [13] | outcome [15]

Cc1onc(-c2ccccc2)c1C(=O)NNC(=S)NC(=O)c1ccc(Cl)cc1Cl
inactive: outcome [3] | outcome [4] | outcome [5] | outcome [6] | outcome [7] | outcome [16] | outcome [8] | outcome [10] | outcome [12] | outcome [13] | outcome [15] | outcome [17] | outcome [19] | outcome [20]
active: activation [1] 274% | activation [2] 81% | activation [9] 28% | activation [11] 142% | activation [14] 96.9% | potentiation [18] 29.5%
